# PubChem BioAssay AID720690 (Broad Institute, 2013)
# Entries with a potency or affinity are not part of this list. The source made the active and inactive calls.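 How the source made its calls: active means every repeat run showing a signal drop whose fitted half-maximal concentration is at most twice the top tested concentration; inconclusive means repeat runs disagree, or flat partial drop, or poor fit; inactive means the rest.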
# Assay: HEK293T cytotoxicity, dose response, cytotoxicity control for miR-122 modulator project, cell-based, activator set, cherry-pick (AID 720690)
# Conditions: HEK293T viability, CellTiter-Glo luminescence, 48 h; series mostly up to 26 µM
row,Compound,outcome
1,COC(=O)c1c(N)nc(C)n1-c1ccc(OC)cc1,inactive
2,Fc1ccccc1-c1nc(-c2ccncc2)no1,inactive
3,CCCNC(=O)C[C@@H]1CC[C@@H]2[C@H](COc3ccc(NC(=O)c4cc(F)cc(F)c4)cc3C(=O)N2C)O1,inactive
4,CCCNC(=O)N1C[C@@H]2[C@H](c3ccccc31)[C@H](CO)N2C(=O)C1CCOCC1,inactive
5,CNc1nc(NCCOc2ccccc2)c2sccc2n1,inactive
6,CN1C(=O)c2cc(NC(=O)Cc3ccccc3)ccc2OC[C@H]2O[C@@H](CC(=O)NC3CCC3)CC[C@H]21,inactive
7,C/C=C/c1ccc([C@@H]2[C@@H](CO)N(Cc3ccccn3)[C@H]2CNC(=O)CC)cc1,inactive
8,COC(=O)C[C@@H]1CC[C@H]2[C@@H](COc3ccc(NC(=O)c4ccc(F)c(F)c4)cc3C(=O)N2C)O1,inactive
9,CNC(=O)C[C@@H]1CC[C@@H]2[C@H](COc3ccc(NC(=O)NC(C)C)cc3C(=O)N2C)O1,inactive
10,CN1C(=O)c2cc(NC(=O)Nc3cccc(Cl)c3)ccc2OC[C@H]2O[C@H](CC(=O)NCCc3ccncc3)CC[C@H]21,inactive
11,C[C@@H]1CN([C@H](C)CO)S(=O)(=O)c2ccc(-c3ccc(C(=O)N(C)C)cc3)cc2O[C@@H]1CN(C)C(=O)C1CCC1,inactive
12,CCC(=O)N1[C@H](CN(C(C)C)S(C)(=O)=O)[C@@H](c2ccccc2)[C@@H]1CO,inactive
13,CCC(=O)N1[C@H](CO)[C@@H](c2ccccc2)[C@@H]1CN(C(C)C)S(C)(=O)=O,inactive
14,CCN(C[C@H]1N[C@H](CO)[C@H]1c1ccc(C2=CCCC2)cc1)C(=O)c1cccnc1,inactive
15,CCC(=O)N1[C@H](CO)[C@@H](c2ccccc2)[C@H]1CN(C(C)C)S(C)(=O)=O,inactive
16,CCN(C[C@H]1[C@@H](c2ccccc2)[C@@H](CO)N1C(=O)COC)S(C)(=O)=O,inactive
17,CC(C)(C)c1ccc(S(=O)(=O)NCCc2ccncc2)cc1,inactive
18,CCNC(=O)Nc1ccc2c(c1)C(=O)N(C)[C@H]1CC[C@H](CC(=O)NCCOC)O[C@@H]1CO2,inactive
19,C/C=C/c1ccc([C@@H]2[C@@H](CN(C(=O)COC)C(C)C)N(C(C)=O)[C@H]2CO)cc1,inactive
20,CCCNC(=O)Nc1ccc2c(c1)C(=O)N(C)[C@@H]1CC[C@@H](CC(=O)NCC3CCCCC3)O[C@@H]1CO2,inactive
21,CC(C)NC(=O)Nc1ccc2c(c1)C(=O)N(C)[C@@H]1CC[C@H](CC(=O)NCC(F)(F)F)O[C@H]1CO2,inactive
22,CC(C)C(=O)Nc1ccc2c(c1)C(=O)N(C)[C@@H]1CC[C@H](CC(=O)N[C@H](C)c3ccccc3)O[C@@H]1CO2,inactive
23,COc1ccc(NS(=O)(=O)c2ccc(NC(=O)C(C)(C(F)(F)F)C(F)(F)F)cc2)nn1,inactive
24,CC(C)NC(=O)Nc1ccc2c(c1)C(=O)N(C)[C@@H]1CC[C@@H](CC(=O)NCC(F)(F)F)O[C@@H]1CO2,inactive
25,CN1C(=O)c2cc(NC(=O)c3cccs3)ccc2OC[C@H]2O[C@H](CC(=O)NCC(F)(F)F)CC[C@H]21,inactive
26,CCC(=O)N1[C@H](CO)[C@H](c2ccccc2)[C@H]1CNC(=O)CN1CCOCC1,inactive
